Assay results reported in PubChem BioAssay AID1159580 (chemical genetic matrix, 2015).
The campaign covered roughly 5,500 compounds. About 2,000 (36%) were called active. Roughly 18% stayed inconclusive and do not appear here. No stated cut-off is given here; in the data, active means normalized growth mostly below about 0.91 (no sharp cut-off); inconclusive means no clear call, values can overlap the other calls; inactive means mostly above about 0.92. This is one part of the list.

Test: chemical genetic growth profiling, strain panel (AID 1159580);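 further: tested at 20 µM; growth read once vehicle control cultures reached saturation at 30 °C; 1 = growth at the plate median or of vehicle wells; lower values mean less growth of the strain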
Details: S. cerevisiae deletion strains, growth OD

Measured: normalized growth

N[C@@H](Cc1cnc[nH]1)C(=O)O
inactive: locus YAL013W, strain DEP1, active compounds read low 0.963 | locus YAL040C, strain CLN3, active compounds read low 0.939 | locus YCL061C, strain MRC1 (second series), active compounds read low 0.987 | locus YDR363W, strain ESC2, active compounds read low 0.979 | locus YER002W, strain NOP16, active compounds read low 0.991 | locus YMR307W, strain GAS1, active compounds read low 0.986 | locus YNL128W, strain TEP1, active compounds read low 0.978 | locus YNL153C, strain GIM3, active compounds read low 1.01 | locus YNL175C, strain NOP13, active compounds read low 0.989 | locus YNL197C, strain WHI3, active compounds read low 0.988 | locus YNL224C, strain SQS1, active compounds read low 0.996 | locus YOR083W, strain WHI5 (second series), active compounds read low 1.03
